# ± gives the standard deviation.
# Tested on: MILI (PIWIL2) piRISC loaded with piRNA #1 (26 nt)
# Experiment: pre-steady-state target cleavage rate (min^-1); guide: piRNA #1 5'p-UGAGGUAGUAGGUUGUAUAGUAUCCA; MIWI and MILI are mouse PIWI proteins and EfPiwi is from a freshwater sponge; tags in brackets are library labels; higher = faster piRNA-guided slicing of the target
# Conditions: auxiliary factor: 500 nM mouse GTSF1
# How it was run: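 Cleave-'n-Seq: 1 nM active affinity-purified piRISC with one synthetic guide and 0.1 nM transcribed, DNA-blocked target RNA library were mixed, with or without 500 nM GTSF1 partner protein, in HEPES–potassium acetate buffer at 33 °C for 0–8 or 0–960 min. Uncleaved targets were sequenced and normalised to depth and to weakly complementary targets, three trials were pooled, and k3 was capped at 0.0001 min^-1. The pre-steady-state cleavage rate was fitted […].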
row,Sequence,pre-steady-state target cleavage rate
1,GGAGACCUAUGAUUACAACCUACUACCUACA,0.00666 ± 0.0024
2,GGAGUGCUUACUAUACAACCUACUACCUCA,0.162 ± 0.0091
3,GGAGACCUUACUAUACAACCUACAUACCUCA,0.157 ± 0.011
4,GGAGACGAUACCUAUACAACCUACUACCUCA,0.104 ± 0.025
5,GGAGACCUAUGUAUACACCCUACUACCUCA,0.0161 ± 0.0035
6,GGAGACCUAUCAAUACUACCUACUACCUCA,0.0216 ± 0.0056
7,GGAGUGGAUUCUAUUCAACCUACUACCUCA,0.165 ± 0.008
8,GGAGACCUAUGUAUACAACCUACUGCCUCA,0.0511 ± 0.0081
9,GGAGACCUAACUAUACAAGCUACUACCACA,0.309 ± 0.029
10,GGAGACCUAUGAAUACAUCCUACUUCCUCA,0.00892 ± 0.0025
11,GGAGACCUAACAUACAACCUACUACCUCA,0.0208 ± 0.009
12,GGAGACCUAUCUAUACAAUCUACUACCUCA,0.093 ± 0.0085
13,GGAGUGGAUACUAUACAACCUACAUACCUCA,0.109 ± 0.011
14,GGAGACCUAACUAUUGUACCUACUACCUCA,0.00477 ± 0.0036
15,GGAGACCUUACUAUACAACCAACAACCUCA,0.00353 ± 0.0022
16,GGAGACCUAUCUAUACAACCUACUACCUAA,0.0733 ± 0.0096
17,GGAGACCUAUGUUUACAACCUACUACGUCA,0.00415 ± 0.0018
18,GGAGACCUUACUAUACAUCGUACUACCUCA,0.0364 ± 0.0047
19,GGAGACCUAUGAUAUGUAGGAACUACCUCA,< 0.0001
20,GGAGACCUAUGUAUACUAGCUACUACCUCA,0.0336 ± 0.0059

row,Sequence,pre-steady-state target cleavage rate
1,GGAGACCUAUCUAUACAAGCUUCUACCUCA,0.0321 ± 0.0061
2,GGAGACCUAUGAUAUGUAACCUACUACCUCA,0.017 ± 0.0038
3,GGAGACCUAUCUAUUCAACCUUCUACCUCA,0.0069 ± 0.0028
4,GGAGACCUAUGAAUACAACCUCACUACCUCA,0.00378 ± 0.0031
5,GGAGACCUAUGUAUUCAACCUUCUACCUCA,0.00294 ± 0.0026
6,GGAGACCUAUCUAUACAACCAACUACGUCA,0.00385 ± 0.0021
7,GGAGACCUAUGUAUACAAGCUACUACGUCA,0.0451 ± 0.009
8,GGAGACGAUAGUAUACAAGCUACUACCUCA,0.176 ± 0.016
9,GGAGACCUAACUAUUCAAGCUACUACCUCA,0.217 ± 0.027
10,GGAGACCUUUCUAUACUACCUACUACCUCA,0.0739 ± 0.011
11,GGAGACCUAAGUAUACAACCUACUAGCUCA,0.0149 ± 0.0043
12,GGAGACCUAUGAUAUGUUCCUACUACCCCA,< 0.0001
13,GGAGACGAUACUAAACAACCUACAACCUCA,0.116 ± 0.013
14,GGAGACCUAACAAUACAACCUACUAGCUCA,0.0462 ± 0.017
15,GGAGACGAUACUAUACAACCUACAACGUCA,0.00524 ± 0.0044
16,GGAGACCUAACUAUACAACCUACUACCAUCA,0.261 ± 0.038
17,GGAGACCUUACUAAACAUCCUACUACCUCA,0.208 ± 0.017
18,GGAGACCUUACUAUACUACCUACUACGUCA,0.0704 ± 0.01
19,GGAGACCUAUGUAUACAACCUACUCACCUCA,0.0823 ± 0.015

# — the supplement of paper PMC10338343
